Screens: PubChem, National Center for Advancing Translational Sciences (NCATS)
VDR inhibitor – blocks the human vitamin D receptor; P11473; VDR-SRC2-3 peptide fluorescence polarization, 2 h; Potency, µM, for the others: max response, negative = inhibition, actives largely listed as inhibitors; 400,000 tested, 0.93% active; note: potency is the fitted concentration of half-maximal effect; % is set by controls: 0 for no effect and ±100 for the full control effect
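Inhibition of the VDR/SRC2-3 peptide interaction is quantified by fluorescence polarization. Compounds (23 nl, pintool) incubate with the reagents for 2 hours at ambient room temperature.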
Vif-A3F inh – Vif-A3F binding inhibition; HeLa A3F-eYFP + Vif (tagged APOBEC3F with the HIV-1 protein that degrades it), YFP fluorescence increase; Potency, µM (doses to about 46.1 µM), for the others: top-dose activity, negative = active; 390,000 tested, 0.2% active; AID 602313; note: potency is the fitted concentration of half-maximal effect; % of control where 0% means no effect; nearly all actives have a fitted effect of over 65% in size
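HeLa cells stably expressing A3F-eYFP plus Vif, plated and incubated overnight at 37 deg C, then exposed to compounds overnight at 37 deg C. Blocked degradation read as raised yellow fluorescence (Ex 488/Em 500-530).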
TSHR antagonist – blocks TSH signaling through the human TSH receptor; P16473; TSHR-expressing cells, TSH-stimulated cAMP HTRF, 2 h; stronger effect = lower value; activity change, negative = inhibition, % at 11.5 µM; 330,000 tested, 0.2% active; AID 504810;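 active = activity change below a set negative limit, meaning inhibition stronger than a set level, cut at about -70% in these data; inconclusive = activity change between two set negative limits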; note: % is set by controls: 0 for no effect and ±100 for the full control effect
Target sequence (P16473 whole entry, looked up): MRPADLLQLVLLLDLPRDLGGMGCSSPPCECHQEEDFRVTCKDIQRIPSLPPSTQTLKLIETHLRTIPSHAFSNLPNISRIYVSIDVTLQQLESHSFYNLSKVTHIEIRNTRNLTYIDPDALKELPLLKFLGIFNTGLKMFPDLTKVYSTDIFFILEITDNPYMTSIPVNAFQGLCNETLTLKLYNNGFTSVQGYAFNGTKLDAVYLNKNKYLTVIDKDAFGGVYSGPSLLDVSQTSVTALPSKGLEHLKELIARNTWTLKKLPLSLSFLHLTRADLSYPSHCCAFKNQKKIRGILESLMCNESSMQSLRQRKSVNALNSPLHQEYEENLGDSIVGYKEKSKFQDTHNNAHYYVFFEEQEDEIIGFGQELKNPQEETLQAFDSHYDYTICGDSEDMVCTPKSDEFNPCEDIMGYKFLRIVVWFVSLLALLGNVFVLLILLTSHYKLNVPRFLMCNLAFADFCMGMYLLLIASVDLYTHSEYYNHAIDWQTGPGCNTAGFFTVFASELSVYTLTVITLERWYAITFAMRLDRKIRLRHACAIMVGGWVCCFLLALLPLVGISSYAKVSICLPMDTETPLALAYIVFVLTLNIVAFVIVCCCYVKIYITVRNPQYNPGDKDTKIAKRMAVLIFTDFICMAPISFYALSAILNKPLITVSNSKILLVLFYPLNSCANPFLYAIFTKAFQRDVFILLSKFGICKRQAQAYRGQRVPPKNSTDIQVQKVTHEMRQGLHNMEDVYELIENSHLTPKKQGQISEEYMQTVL
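Cell-based HTRF cAMP assay; TSHR cells + compound, TSH EC80 (4nM final), 2 h, 37 deg C. Lysis with anti-cAMP cryptate and cAMP-d2, 30 min RT, read 665/620 nm.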
Vif-A3G inh – blocks the Vif interaction with human APOBEC3G; 410,000 tested, 0.076% active; Q9HC16; HeLa A3G-eYFP + Vif (tagged APOBEC3G with the HIV-1 protein that degrades it), YFP fluorescence, overnight; Potency, µM (doses to about 46.1 µM), without a hit: top-dose activity, negative = active, hits mostly inhibitors; note: potency is the fitted concentration of half-maximal effect; % is set by controls: 0 for no effect and ±100 for the full control effect; nearly all actives have a fitted effect of over 60% in size
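HeLa cells stably expressing Vif and C-terminally eYFP-tagged A3G, seeded overnight at 37 deg C, then exposed to compound by pintool overnight at 37 deg C. Rise in yellow fluorescence (Ex 488/Em 500-530, Acumen) marks blocked Vif-driven A3G degradation.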
PLK1 PBD inh – PLK1 (human) polo-box domain binding inhibition | P53350 | 360,000 tested, 2.8% active | Plk1 PBD binding of FITC phosphopeptide, fluorescence polarization | Potency, µM, inactives show max response, negative = inhibition, most hits filed as inhibitors; note: potency is the fitted concentration of half-maximal effect; series mostly up to about 57 µM; % is set by controls: 0 for no effect and ±100 for the full control effect; nearly all actives have a fitted effect of over 65% in size
TbPYK confirm – confirmation of Trypanosoma brucei pyruvate kinase inhibitors. shares compounds with PLK1 PBD inh. AID 720569. recombinant TbPYK, Kinase-Glo ATP luminescence. Potency, µM (titrated, usually from 76.9 µM), inactives show top-dose activity change, negative = inhibition, usual class: inhibitors. 890 tested, 67% active; note: potency is the fitted concentration of half-maximal effect; % is set by controls: 0 for no effect and ±100 for the full control effect; nearly all actives have a fitted effect of over 70% in size
TbPYK ADP-Glo – TbPYK inhibition, orthogonal confirmation; shares compounds with PLK1 PBD inh; recombinant TbPYK, ADP-Glo luminescence, 60 min; Potency, µM (series often up to 76.9 µM), for the others: top-dose activity change, negative = inhibition, hits mostly inhibitors; 890 tested, 62% active; AID 720584; note: potency is the fitted concentration of half-maximal effect; % is set by controls: 0 for no effect and ±100 for the full control effect; nearly all actives have a fitted effect of over 75% in size
Active calls of the source: *; ? = inconclusive; . = not tested or not shown. Only some compounds are listed: those with a hit (about 3.1% of all), similar ones and a draw of the others. Unless noted, calls come from the whole dose curve; as a rule, active = well fitted curve in the direction sought with a large enough effect; inconclusive = small, poorly fitted or top-dose-only effect, or another doubt; inactive = no such curve, though single readings can be large; an effect the other way counts as inactive or inconclusive.

SMILES | VDR inhibitor | Vif-A3F inh | TSHR antagonist | Vif-A3G inh | PLK1 PBD inh | TbPYK confirm | TbPYK ADP-Glo
O=C(O)c1cn(-c2ccccc2)nc1-c1ccc(F)cc1 | 18% | 11% | -14 | 1% | -3% | . | .
CCn1c(N)c(C(=O)NCc2cccnc2)sc1=S | -5% | -2% | 0 | -2% | -27% | . | .
CC(C)Cn1c(=O)c2ccccc2n2c(CCC(=O)Nc3ccc(F)c(F)c3)nnc12 | -15% | 9% | . | 0% | . | . | .
Cc1nc(SCc2ccc(O)c([N+](=O)[O-])c2)c([N+](=O)[O-])[nH]1 | ? | -2% | -12 | 3% | -30% | ? | 13µM*
C=C1c2cccc(C(F)(F)F)c2O[C@H](C(=O)OCC)[C@@H]1CCCCCC | -14% | . | . | . | . | . | .
CN1CCN(c2nc(-c3ccc(Cl)s3)cs2)CC1 | -12% | 1% | -2 | 1% | 19µM* | ? | 16µM*
O=c1[nH]c2ccc(Cl)cc2c(-c2ccccc2)c1SC(=S)N1CCCCC1 | ? | -2% | 10 | -4% | 12µM* | 5.6µM* | 7.9µM*
Fc1ccc(C[n+]2csc3ccccc32)cc1 | 40µM* | 9% | 0 | -1% | 12µM* | 7.9µM* | 13µM*
Cc1ccc(C(=O)O/N=C(\N)c2ccccn2)c(Cl)c1 | -9% | 1% | -5 | -9% | 3% | 16µM* | 13%
C=CCSCC(N)C(=O)O (stereo not given) | 16% | . | . | . | . | . | .
COc1ccc(C(C(=O)NCc2ccccc2)N(C(=O)Cn2nnc3ccccc32)c2ccc(F)cc2)cc1 (stereo not given) | 7% | -15% | . | 1% | . | . | .
O=S(=O)(/N=S1\CC=CCN1S(=O)(=O)c1ccccc1)c1ccccc1 (stereo not given) | . | -5% | . | 1% | 3.4µM* | 0.5µM* | 1.4µM*
O=c1[nH]c2sc3c(c2c2nncn12)CCCC3 | 2% | -5% | 15 | 0% | -26% | ? | 35µM*
CCOC(=O)c1ccc(NC(=O)c2sc3nc(N4CCOCC4)c4c(c3c2N)CCCC4)cc1 | 1% | 5% | 2 | -2% | -18% | ? | ?
O=C(O)c1ccc(CSc2nnc(-c3cccnc3)n2-c2ccc(Br)cc2)cc1 | 17% | -5% | -18 | -2% | -14% | 2.5µM* | 3.5µM*
O=C(CSC1=NCCS1)N1CCN(c2ccc(Cl)cc2)CC1 | ? | 3% | -23 | 0% | -11% | . | .
FC(F)(F)Oc1ccc(Nc2nc(N3CCOCC3)nc(N3CCOCC3)n2)cc1 | ? | -23% | -3 | -15% | 4.7µM* | 5% | -4%
O=S(=O)(c1ccccc1)N1CCN(c2nc(-c3ccc(F)cc3)nc3cc(Cl)ccc23)CC1 | -19% | . | . | -2% | . | . | .
CCCN1CCC(=O)N(CCSc2ccc(Br)cc2)CC1 | -7% | . | . | ? | . | . | .
Cc1cccc(NC(=O)CN2C(=O)CCn3nc(-c4cccn4C)cc32)c1C | 12% | 3% | . | -3% | . | . | .
O=c1cc(NCc2ccccc2)[nH]c(=O)[nH]1 | -2% | -14% | . | 0% | 5% | ? | ?
NC(=O)CN1C(=O)/C(=c2\sc3nc(=O)c(Cc4ccccc4)nn3c2=O)c2ccccc21 | ? | -29% | -5 | -14% | 6µM* | 28µM* | 16µM*
Cc1ccc(NC(=O)CCCc2ccccc2)c([N+](=O)[O-])c1 | -12% | -3% | -8 | 0% | -4% | . | .
Cc1ccc(C(=S)N2CCN(Cc3ccccc3)CC2)cc1 | ? | 0% | -5 | -12% | 8.4µM* | 8.9µM* | 13µM*
O=S(=O)(c1ccc2c(c1)OCCO2)N1CCN(c2nc(-c3ccccc3)nc3ccccc23)CC1 | 9% | . | . | . | . | . | .
SMILES | VDR inhibitor | Vif-A3F inh | TSHR antagonist | Vif-A3G inh | PLK1 PBD inh | TbPYK confirm | TbPYK ADP-Glo
CCC1=NN2C(=N)/C(=C/c3ccc(OS(=O)(=O)c4ccccc4)cc3)C(=O)N=C2S1 | ? | -20% | 15 | -10% | ? | . | .
O=S(=O)(c1nccs1)N1CCN(c2nc(-c3cccs3)nc3ccccc23)CC1 | -15% | . | . | . | . | . | .
COc1ccc(S(=O)(=O)N2CCN(CC(=O)c3ccc(O)c(O)c3)CC2)cc1 | 2% | -1% | -3 | 1% | -11% | ? | ?
CCc1nnc(NC(=O)c2nc(Cl)ccc2Cl)s1 | -8% | 3% | 3 | -1% | -11% | . | .
NC(Cc1ccc(Cl)cc1)C(=O)O (stereo not given) | 2% | . | -11 | . | . | . | .
CC1(C)CC(=O)C(C(C2=C(O)CC(C)(C)CC2=O)c2ccco2)C(=O)C1 (stereo not given) | ? | -25% | -1 | 0% | 5.3µM* | 13µM* | ?
CC(Nc1ccc(N2CCOCC2)cc1)C(=O)N1c2ccccc2CC1C (stereo not given) | -11% | 1% | -1 | -1% | 0% | 3.2µM* | 7.1µM*
COc1cccc(-c2ccc3ncnc(NCc4ccccc4)c3c2)c1 | -10% | . | . | . | . | . | .
CCC1Oc2ccc(C)cc2N(CC(=O)N(Cc2ccc(C)o2)C2CCCC2)C1=O (stereo not given) | ? | 6% | 0 | -7% | ? | 16µM* | 16µM*
CC(=O)Nc1ccc(OC(=O)c2ccc(Cl)cc2)cc1 | -14% | -10% | 5 | 3% | 6% | . | .
Cc1ccc(/C=C/C(=O)Nc2cccc3ncccc23)o1 | -7% | -4% | 3 | -4% | ? | ? | ?
O=C(Nc1ccc(N2CCOCC2)c(F)c1)c1cccs1 | 6% | -6% | 15 | 1% | -1% | . | .
Cc1nc2sc(C(=O)O)c(N)c2c2c1COC(C)(C)C2 | ? | -7% | 1 | 1% | ? | ? | 18µM*
Cc1[nH]cnc1C(=O)N/N=C/c1c(Cl)cccc1Cl | -16% | -2% | -2 | 1% | 1% | 20µM* | 12%
O=C(Oc1ccc2ccccc2c1)C1CCC1 | -8% | -2% | -5 | 0% | -3% | . | .
O=C(COc1ccccc1)NN1C(=O)CSC1=S | 9% | -5% | 0 | 0% | 0% | . | .
S=C(NCc1ccccc1)NNc1nc2ccccc2[nH]1 | 25µM* | -2% | 3 | -4% | 17µM* | ? | 18µM*
O=c1ccc2nc3ccccc3sc-2c1 | . | . | . | 7% | 21µM* | 13µM* | ?
COc1ccc2c3c(cccc13)C(=O)N(O)C2=O | -8% | -3% | -2 | -24% | -25% | . | .
